Assay results: PubChem BioAssay (Tox21)
Values joined by “and” are separate entries in the source; they are usually repeats but may differ in a detail not shown here. Identical values can stand only once. Records with an inconclusive call do not appear. Active and inactive are the calls of the source. Calls follow the shape of the dose curve; as a rule, active = well fitted cell-killing curve with a large enough effect in the repeat runs; inconclusive = weak or mixed curves, or effect the other way; inactive = no such curve, though single readings can be large or run the other way.

Experiment: qHTS assay for small molecule activators of the heat shock response signaling pathway - cell viability counter screen (AID 743209); also: nearly all actives have a fitted effect of over 50% in size
Conditions: HSE-bla HeLa viability, CellTiter-Glo luminescence, 5 h; series mostly up to 62.6 µM; activity change, negative = cytotoxicity: at the top concentration
Text: U.S. Tox21 Program National Center for Advancing Translational Sciences [NCATS] NIH Chemical Genomics Center [NCGC] U.S. Environmental Protection Agency [EPA] National Institutes of Environmental Health Sciences [NIEHS] National Toxicology Program [NTP] U.S. Food and Drug Administration [FDA] Tox21 Assay Overview: Various chemicals, environmental and physiological stress conditions may lead to the activation of heat shock response/ unfolded protein response (HSR/UPR). There are three heat shock transcription factors (HSFs) (HSF-1, -2, and -4) mediating transcriptional regulation of the human HSR. To identify the compounds that activate HSR signaling, HSE-bla HeLa cell line (Invitrogen, Carlsbad, CA, USA) containing a beta-lactamase reporter gene under the control of the heat shock response elements was used to screen Tox21 10K compound library. The cytotoxicity of the Tox21 compound library against the HSE-bla HeLa cell line was tested in parallel by measuring the cell viability using CellTiter-Glo assay (Promega, Madison, WI) in the same wells.
Tox21 Assay Protocol Summary: The CellSensor HSE-bla HeLa cells (Invitrogen, Carlsbad, CA, USA) were dispensed at 1500 cells/6uL/well into 1536-well black wall/clear bottom plates using a Multidrop combi (Thermo Fisher Scientific, Waltham, MA) dispenser. After the assay plates were incubated at 37 C and 5% CO2 overnight, 23 nL of compounds dissolved in DMSO, positive controls or DMSO only was transferred to the assay plate by a Pintool station (Kalypsys, San Diego, CA). The plates were incubated at 37 C for 5 h. After 1 uL of LiveBLAzerTM B/G FRET substrate was added using a Flying Reagent Dispenser (FRD, Beckman Coulter, Indianapolis, IN, USA), the plates were incubated at room temperature for 2.5 h, and fluorescence intensity was measured by an Envision plate reader (PerkinElmer, Shelton, CT). For cell viability readout that measures cytotoxicity, 3 ul/well of CellTiter-Glo reagent was added into the assay plates using a FRD. After 30 min incubation at room temperature, the luminescence intensity in the plates was measured using a ViewLux (PerkinElmer) plate reader.
% is scaled to controls: 0 for no effect and ±100 for the full control effect; potency is read from the fitted curve at half-maximal effect.

Row | SMILES | Potency | activity change, negative = cytotoxicity
1 | CCCOc1sc(C(=O)N2CCC(c3cc(CN)ccc3F)CC2)c(C)c1Br | 40 µM (active) | –
2 | COc1cc(C(=O)NS(=O)(=O)c2ccccc2C)ccc1Cc1cn(C)c2ccc(NC(=O)OC3CCCC3)cc12 | – | -9.86% (inactive)
3 | [O]=[Zr] | – | 2.11% (inactive)
4 | O=C(Nc1ccc(Cl)cc1)Nc1ccc(Cl)c(C(F)(F)F)c1 | 9.44 µM (active) | –
5 | C[C@@]12C(=O)OC(=O)[C@]1(C)C1CCC2O1 | – | 25% (inactive)
6 | CCCCCCCCCCCCCOP(=O)(O)O | 34.7 µM (active) | –
7 | C=CC(=O)OCC(O)COc1ccccc1 (stereo not given) | 4.9 µM (active) | –
8 | CN(C)CCCN1c2ccccc2Sc2ccc(C(F)(F)F)cc21 | – | 4.44% (inactive)
9 | CC(C)c1ccc(O)c(C(C)C)c1 | – | -14.9% (inactive)
10 | COc1ccc(-n2nc(CCC(=O)N(C)O)cc2-c2ccc(Cl)cc2)cc1 | – | 4.62% (inactive)
11 | CCOC(=O)[C@@](C)(N)Cc1ccc(O)c(O)c1 | – | -8.78% (inactive)
12 | CCC1(c2cnc[nH]2)Cc2ccccc2C1 | – | 21.9% (inactive)
13 | CCc1ccc(O)c(C(C)(C)C)c1 | – | -23.9% (inactive)
14 | NCCCC(O)(P(=O)(O)O)P(=O)(O)O | – | -3.13% (inactive)
15 | Cc1nc(Nc2ncc(C(=O)Nc3c(C)cccc3Cl)s2)cc(N2CCN(CCO)CC2)n1 | – | 10.7% (inactive)
16 | NC(=O)c1ccccc1N | – | -4.74% [at 81.1 µM] (inactive)
17 | ClC/C=C\CCl | – | -5.31% [at 81.1 µM] (inactive)
18 | CCN(CC)CCOc1ccc(C(O)(Cc2ccc(Cl)cc2)c2ccc(C)cc2)cc1 (stereo not given) | – | -35.6% (inactive)
19 | C=CC(=C)CCC=C(C)C | – | -28.7% (inactive)
20 | CSc1ccc2c(c1)N(CCC1CCCCN1C)c1ccccc1S2 (stereo not given) | 54.7 µM (active) and 29.8 µM (active) | –

Row | SMILES | Potency | activity change, negative = cytotoxicity
21 | CC(C)=C1CC[C@@H](C)CC1=O | – | -12.9% (inactive)
22 | C=C(c1ccc(C(=O)O)cc1)c1cc2c(cc1C)C(C)(C)CCC2(C)C | 11 µM (active) and 21.1 µM (active) | –
23 | O=Cc1ccc(F)cc1 | – | -1.34% (inactive)
24 | C/C=C/C=N/NC(=O)c1ccncc1 | 18.8 µM (active) | –
25 | CNC(=O)c1cc(Oc2ccc(NC(=O)Nc3ccc(Cl)c(C(F)(F)F)c3)cc2)ccn1 | – | -27.9% (inactive)
26 | O=C(O)Cc1ccc(OCCNC[C@H](O)c2ccccc2)cc1 | – | -21.4% (inactive)
27 | CN(C)c1ccc(N=NS(=O)(=O)O)cc1 | – | 30.3% [at 81.1 µM] (inactive)
28 | O=C(O)CCn1c2c(c3ccccc31)C[C@H](NS(=O)(=O)c1ccc(F)cc1)CC2 | – | -2.12% (inactive)
29 | O=Nc1ccc(NO)cc1 | – | -26.5% [at 81.1 µM] (inactive)
30 | C=CC(=O)OCCOCC(CC)(COCCOC(=O)C=C)COCCOC(=O)C=C | 18.1 µM (active) | –
31 | CN(C)CCCN1c2ccccc2CCc2ccccc21 | inactive | –
32 | CCc1cccc(C)c1 | – | 9.5% [at 81.1 µM] (inactive)
33 | CNCC[C@H](Oc1cccc2ccccc12)c1cccs1 | 29.8 µM (active) | –
34 | NCCCCCCNCCCCCCN | – | 4.41% (inactive)
35 | Cn1cnc2ncnc(N)c21 | – | 2.69% (inactive)
36 | CC(=O)Nc1ccc(O)cc1 | inactive | –
37 | CC(C)N=C(N)/N=C(\N)Nc1ccc(Cl)cc1 | – | 3.55% (inactive)
38 | CCCCCCCCCC(=O)N(C)C | – | -15.1% [at 81.1 µM] (inactive)
39 | C[n+]1c2cc(N)ccc2cc2ccc(N)cc21 (tested in a mixture with another compound) | 29.8 µM (active) | –
40 | COCC(=O)O[C@]1(CCN(C)CCCc2nc3ccccc3[nH]2)CCc2cc(F)ccc2[C@@H]1C(C)C | – | -9.47% (inactive)
